Screening data deposited in PubChem by National Center for Advancing Translational Sciences (NCATS).
GLP1R inv ag = acts as inverse agonist at human GLP-1 receptor. P43220. HEK293 GLP-1R CRE-luciferase, luminescence, 24 h; GLP-1R form is constitutively active. Potency, µM (titrated, usually from 38.3 µM), for inactives: at the highest dose activity change, negative = inhibition, usual class: inhibitors. hit rate 1.6% among 410,000; also: potency is read from the fitted curve at half-maximal effect; % is scaled to controls: 0 for no effect and ±100 for the full control effect; nearly all actives have a fitted effect of over 55% in size
Target sequence (P43220 whole entry, looked up): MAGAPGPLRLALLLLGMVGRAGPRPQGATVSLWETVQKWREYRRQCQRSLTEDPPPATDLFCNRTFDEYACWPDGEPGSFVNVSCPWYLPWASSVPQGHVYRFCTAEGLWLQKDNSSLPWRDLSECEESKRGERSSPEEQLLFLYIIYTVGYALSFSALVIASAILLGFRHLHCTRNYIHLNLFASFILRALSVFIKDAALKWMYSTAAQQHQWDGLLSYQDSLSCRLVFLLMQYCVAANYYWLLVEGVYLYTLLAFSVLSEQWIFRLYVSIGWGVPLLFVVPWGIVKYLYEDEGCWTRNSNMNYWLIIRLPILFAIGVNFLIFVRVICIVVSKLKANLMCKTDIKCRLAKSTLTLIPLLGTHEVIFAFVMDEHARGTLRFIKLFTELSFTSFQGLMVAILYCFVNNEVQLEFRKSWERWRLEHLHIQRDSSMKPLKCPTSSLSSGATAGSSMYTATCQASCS
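HEK293 cells stably co-expressing constitutively active GLP-1R and a cAMP-responsive luciferase reporter were seeded in DMEM with 10% Nu serum, given compounds after 12 h, and incubated 24 h at 37 deg C. Luminescence was then read.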
IDH1 R132H inh = inhibitors of human mutant IDH1 R132H. IDH1-R132H enzyme, NADPH consumption, diaphorase/resazurin fluorescence. Potency, µM (highest dose often 76.6 µM), without a hit: at the top dose activity change, negative = inhibition, hits mostly inhibitors. hit rate 0.093% among 390,000. AID 602179; also: potency is read from the fitted curve at half-maximal effect; % is scaled to controls: 0 for no effect and ±100 for the full control effect; nearly all actives have a fitted effect of over 65% in size
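IDH1-R132H (0.5 ug/mL) preincubated 30 min with compound, then NADPH (0.016 mM) and alpha-KG (2 mM) added; 80 min at RT, pH 7.5. Remaining NADPH coupled via diaphorase/resazurin to fluorescence (540/590 nm); concentration-response curves normalized to no-enzyme control.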
GLP1R cytotox = cytotoxicity counter-screen for GLP-1 receptor inverse agonists; HEK293 cAMP-luciferase reporter cells, luminescence, 24 h; Potency, µM (titrated, usually from 38.3 µM), inactives show at the highest dose activity change, negative = inhibition, hits mostly inhibitors; hit rate 0.13% among 410,000;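 also: loss of luciferase light is scored as toxicity; potency is read from the fitted curve at half-maximal effect; % is scaled to controls: 0 for no effect and ±100 for the full control effect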
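Cells in DMEM/10% Nu serum/1% pen-strep, 1536-well format. Pre-incubated 12 h, dosed with 23 nL compound, incubated a further 24 h. Luciferase detection, 12 min at room temp, luminescence.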
LDHA block = inhibitors of human lactate dehydrogenase A | P00338 | purified LDHA, NADH/diaphorase-resazurin fluorescence; hits give low values | activity change, % (values are at about 110 or 230 µM) | hit rate 0.15% among 480,000 | AID 1347041; in the data active = activity change below about -30%; inconclusive = mostly about -25% to -30%;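 also: plate controls were DMSO wells for no effect and wells without enzyme for full effect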
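Resorufin fluorescence (ex540/em590), read at 0 and 20 min after diaphorase/resazurin addition, reports the NADH left after a 5 min room-temperature reaction of 2 nM human LDH5 with 0.06 mM NADH and 0.2 mM pyruvate.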
PTHR1 agonist = agonists of human PTHR1 parathyroid hormone receptor; Potency, µM (top dose mostly 115 µM), without a hit: top-dose activation, most hits filed as activators; hit rate 0.075% among 410,000; HEK293 GP2 PTHR1 cells, GloSensor cAMP luminescence, 1 h; AID 743266; also: potency is read from the fitted curve at half-maximal effect; nearly all actives have a fitted effect of over 55% in size
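HEK-293-derived GP2 cells expressing PTHR1 and a GloSensor cAMP reporter, 3,000/well, plated overnight, given luciferin plus IBMX (each 0.5 mM as added) for 1 h at 37 °C, then compound for 1 h at 37 °C. Luminescence was read after 15 min at room temperature.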
GLP-1R agonist = activates the human GLP-1 receptor; HEK293 GLP-1R CRE-luciferase, luminescence, 4-6 h; cells express a hypersensitive GLP-1R form; Potency, µM (series often up to 45.6 µM), inactives show at the highest dose activation, usual class: activators; hit rate 0.007% among 380,000; AID 624172; also: potency is read from the fitted curve at half-maximal effect; % of control where 0% means no effect
Starred values were filed as active, the others as inactive; i = inactive; ? = inconclusive; · = not tested or not shown; [ ] = another dose, or the depositor's remark. Only some compounds are listed: those with a hit (about 1.7% of all), similar ones and a draw of the others. Unless noted, calls follow the shape of the dose curve; as a rule, active = well fitted curve in the direction sought with a large enough effect; inconclusive = small, poorly fitted or top-dose-only effect, or another doubt; inactive = no such curve, though single readings can be large; an effect the other way counts as inactive or inconclusive.

SMILES	GLP1R inv ag	IDH1 R132H inh	GLP1R cytotox	LDHA block	PTHR1 agonist	GLP-1R agonist
CCCCOC(=O)c1nc2ccccc2nc1NCc1ccc2c(c1)OCO2	·	·	·	1	·	·
Cc1ccccc1-c1ocnc1C(=O)Nc1ccccc1NC(=O)c1ccccn1	4µM*	-1%	?	-1	-18%	13%
COc1ccc(Br)cc1CN1CCCC(C(=O)N2CCCCCC2)C1 (stereo unspecified)	?	7%	-14%	-33*	-86%	0%
Cc1ccc(N2C(=O)N(CC(=O)Nc3ccc([N+](=O)[O-])cc3)C(=O)C2C)cc1 (stereo unspecified)	11µM*	7%	-5%	0	-7%	8%
Cc1ccc(Cn2c(C3CCCN3c3nc(C)cs3)nc3cc(C(F)(F)F)ccc32)cc1 (stereo unspecified)	10µM*	-15%	-27%	1	i	0%
CCN(CC)CC(=O)NN(Cc1ccccc1)c1ccccc1	?	4%	-4%	-17	i	0%
COc1ccc(OC)c(CN2CCC(C)CC2)c1	·	·	·	-4	·	·
Cc1ccccc1C(=O)c1ccccc1C(=O)c1ccccc1	?	0%	1%	-6	-19%	-1%
O=C(Nc1ccccc1)Nc1cc(OCC(F)(F)F)cc(OCC(F)(F)F)c1	2.8µM*	0%	5.6µM*	-4	-37%	0%
CC(=NNC(=S)N(Cc1ccccn1)Cc1ccccn1)c1cnccn1	?	2%	4.5µM*	11	i	-5%
O=C(Nc1cc(-n2cnnn2)ccc1Cl)c1ccc(Br)o1	·	·	·	-5	·	·
COCCN(CCOC)c1ncnc2c1c(-c1ccccc1)cn2-c1cccc(C)c1	·	·	·	7	·	·
Cc1ccc(S(=O)(=O)NCc2ccc(C(=O)N3CCN(c4ccccn4)CC3)cc2)cc1	13µM*	5%	-24%	-5	-29%	-6%
CC(C)C[C@H](CO)N(Cc1ccccc1)S(=O)(=O)N(Cc1ccccc1)[C@@H](CO)CC(C)C	5.6µM*	-6%	?	8	-92%	-1%
O=[N+]([O-])c1cc(S(=O)(=O)N/N=C/c2cccs2)ccc1Cl	·	·	·	-1	·	·
O=C(N/N=C(\CC(=O)c1cccs1)C(F)(F)F)c1cccnc1	2.2µM*	-7%	3%	-4	-14%	4%
CC(=O)c1ccc(-n2cc(-c3ccccc3)cc2-c2ccccc2)cc1	·	·	·	8	·	·
Cc1ccc(-n2ncc(C(=O)Nc3c(Cl)cccc3Cl)c2C2CCNCC2)cc1	?	0%	?	5	-15%	·
Cc1ccc(C)c(N2CCN(S(=O)(=O)c3cccc4cccnc34)CC2)c1	10µM*	1%	4%	-5	i	15%
O=C(OCc1ccccc1)N1CCC2CC1c1cc(N3CCNCC3)ccc12 (stereo unspecified)	?	-14%	2%	-31*	-33%	28%
Cc1ccc(N(C)S(=O)(=O)c2cccc(C(=O)NC3CC(C)(C)NC(C)(C)C3)c2)cc1	11µM*	1%	-2%	-4	-9%	0%
Cc1ccc(C)c(NC(=O)COc2ncnc3ccccc23)c1	·	·	·	13	·	·
COc1ccc(NC(=O)c2cc(C)nc3c2c(C)nn3-c2ccc(C)cc2)cc1OC	-18%	-7%	-1%	-9	-39%	·
C=CCc1c(O)ccc2oc(-c3ccccc3)cc(=O)c12	·	·	·	10	·	·
C/C(=N\NC(=O)c1cc(-c2cccs2)nc2ccccc12)c1ccccn1	2.8µM*	1%	?	-4	i	7%
SMILES	GLP1R inv ag	IDH1 R132H inh	GLP1R cytotox	LDHA block	PTHR1 agonist	GLP-1R agonist
O=C(c1ccc2ccccc2n1)N1CCC(C(=O)N2CCCCCC2)CC1	·	·	·	0	·	·
CCOc1ccc(NC(=O)N2CCC3(CC2)c2cccn2-c2ccc(C)cc2N3CC)cc1	·	·	·	5	·	·
N=C1S/C(=C\c2ccco2)C(=O)N1c1nccs1	1µM*	3%	-42%	0	-32%	-3%
COCCNC(=O)CN1CCN(C(C(=O)O)c2c(C)[nH]c3ccccc23)CC1 (stereo unspecified)	·	·	·	-8	·	·
COc1ccc(C(CNC(=O)c2ccc(-c3ccccc3Cl)o2)N2CCOCC2)cc1 (stereo unspecified)	?	5%	9%	-2	-46%	?
Cc1cc(N2CCN(C)CC2)nc2ccc(NC(=S)NCc3cccs3)cc12	1µM*	4%	?	-6	i	2%
Fc1ccc2cnc(-c3ccccc3)c(-c3ccc(C(F)(F)F)cc3)c2c1	13µM*	-15%	-29%	-9	i	19%
CCOc1cccc(CC(=O)N2CCc3c([nH]c4ccccc34)C2c2ccc(C)cc2)c1OCC (stereo unspecified)	10µM*	-9%	-3%	-2	i	·
Cc1ccc(C(=O)NCCc2cccs2)cc1	5µM*	0%	3%	-2	-45%	-3%
COc1ccc(Br)cc1CSC(=N)N	?	-9%	-5%	-2	-21%	-2%
O=C(Cc1ccccc1)N(Cc1cccc2[nH]ccc12)C1CC1	·	·	·	-5	·	·
COc1ccc2ccccc2c1CNCc1ccc(C)cc1	10µM*	1%	-25%	-16	-5%	21%
NC(=S)N=Nc1c(O)n(Cc2ccc(F)cc2)c2ccccc12	?	-13%	?	-2	i	1%
COc1ccc(OC)c(NC(=O)CSc2nnc(C3CCCCC3)n2-c2ccccc2)c1	4µM*	21%	2%	-1	i	6%
COc1ccc(/C=N/NC(=O)c2cc(C34CC5CC(CC(C5)C3)C4)[nH]n2)cc1OC	3%	6%	7%	-4	-30%	14%
O=C(NC(=S)Nc1ccc(Br)cn1)c1cccs1	?	9%	?	-5	-4%	3%
CCN1CCN(c2ccc(Nc3ccnc4ccccc34)cc2)CC1	3.5µM*	-6%	-17%	0	?	-5%
Cc1cccc(-n2nc(C)c(C(=O)N3CCc4ccccc4C3)c2-n2cccc2)c1	·	·	·	7	·	·
Cc1cc(C)cc(NC(=S)NC(=O)C2CC2)c1	11µM*	0%	?	-17	-12%	19%
